Sm TGR block = blocks Schistosoma mansoni thioredoxin glutathione reductase; purified TGR, DTNB reduction, TNB absorbance 405 nm; AID 485364; Q962Y6; 360,000 tested, 3% active; Potency, µM (doses to about 114 µM), most hits filed as inhibitors; note: nearly all actives have a fitted effect of over 60% in size
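TGR 20 nM + NADPH 100 uM (dispensed conc.), cpd preinc 15 min RT; start with NADPH (500 uM addition) then DTNB (15 mM addition). Kinetic TNB absorbance, 405 nm filter. Four-parameter Hill fit across titration.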
RE007 growth inh = less growth of the S. pombe RE007 Vpr strain; 360,000 tested, 0.21% active; Potency, µM (doses to about 92.2 µM), most hits filed as inhibitors; S. pombe RE007 Vpr strain, BacTiter-Glo ATP luminescence, 24 h; active = well fitted falling curve with a large enough effect; inconclusive = small, poorly fitted or top-dose-only effect; inactive = no such curve, though single readings can be large or run the other way; note: nearly all actives have a fitted effect of over 50% in size
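Fission yeast strain RE007, carrying one chromosomally integrated HIV-1 vpr copy, was seeded at OD 0.01 in PMG+AL medium with 23 nL pinned compound. After 24 h at 30 °C and 99% humidity, viability was read by BacTiter-Glo luminescence.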
TbPYK inhibitor = inhibitors of Trypanosoma brucei pyruvate kinase; AID 624173; TbPYK enzyme, Kinase-Glo Plus ATP luminescence, 45 min; 410,000 tested, 0.12% active; Potency, µM (titrated, usually from 76.8 µM), usual class: inhibitors; note: nearly all actives have a fitted effect of over 50% in size
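Readout: single end-point luminescence (Kinase-Glo Plus, 10 min). Reaction conditions were TbPYK/substrate plus 130 uM ADP, 45 min at RT, pH 7.2 TEA buffer. No-enzyme wells served as controls, and data were normalized before concentration-response fitting.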
FMDV inh = blocks foot and mouth disease virus | FMDV antiviral cell-based qHTS | Potency, µM (titrated, usually from 57.9 µM), hits mostly inhibitors | 410,000 tested, 1.2% active | AID 1159524; calls by dose curve; tested in HEK293T cells; note: read-out not given here; nearly all actives have a fitted effect of over 45% in size
Of the large screens only hits and unclear results are named; the others gave an inactive call. The list is not random: actives were taken first. Their share in the collection is about 3.7%. Unless noted, calls come from the whole dose curve; as a rule, active = well fitted curve in the direction sought with a large enough effect; inconclusive = small, poorly fitted or top-dose-only effect, or another doubt; inactive = no such curve, though single readings can be large; an effect the other way counts as inactive or inconclusive.

CC1CCN(C(=O)Cn2cc(SCc3cccc(F)c3)c3ccccc32)CC1	none (no result: RE007 growth inh)
Cc1cn2cc(CNC(=O)CN3Cc4ccccc4OC(c4ccccc4F)C3)nc2s1 (configuration not stated)	none (no result: Sm TGR block, RE007 growth inh, TbPYK inhibitor)
CCOc1ccc(N2C(=O)/C(=C/c3ccco3)N(C)C2=S)cc1	Sm TGR block 50µM
O=C(CSc1nnc(-c2ccc(O)cc2)n1Cc1ccco1)c1ccccc1	Sm TGR block 44.7µM
O=C(Nc1ccc(CN2CCOCC2)cc1)c1ccc(Cl)cc1	none
Cc1ccc(/C=C2\C(=O)ON=C2c2ccccc2)o1	none
COC(=O)c1cccc(-n2c(C)cc(C=O)c2C)c1C	none
COc1ccc(CCN(C)CCc2ccc(OC)c(OC)c2)cc1OC	none (no result: Sm TGR block)
Cc1ccc(/C=C2\C(=O)NC(=O)N2C)o1	Sm TGR block 35µM
Oc1c(N=Nc2ccccn2)ccc2ccccc12	RE007 growth inh 17.8µM, TbPYK inhibitor inconclusive
C/C(=N\Nc1ncc(Cl)cc1Cl)c1ccccn1	RE007 growth inh 22.4µM, FMDV inh 5.62µM
O=C(Nc1ccc(OC(F)F)c(Cl)c1)Nc1ccc2c(c1)OCO2	none
O=C([C@@H]1C[C@@H](Sc2nc3ccccc3[nH]2)CN1Cc1ccc(Cl)cc1)N1CCN(c2ccccc2F)CC1	none (no result: Sm TGR block, RE007 growth inh, TbPYK inhibitor)
COc1ccc(OC)c(NC(=O)CS(=O)(=O)Cc2nc(-c3ccc(C)cc3)oc2C)c1	none (no result: RE007 growth inh)
COc1ccc(CN2Cc3cnnn3-c3ccccc3C2c2ccccc2)cc1 (configuration not stated)	none (no result: Sm TGR block)
COC(=O)C1CCCCN1C(=O)CCc1nnc(CCc2c[nH]c3ccccc23)o1 (configuration not stated)	none
CCN(CC)c1ccc(/C=C/c2ccc3ccc(OC)cc3[n+]2CC)cc1	RE007 growth inh inconclusive, FMDV inh 7.9µM
O=c1c2cc(F)ccc2sn1-c1ccccc1	RE007 growth inh 11.2µM, TbPYK inhibitor inconclusive
Cc1ccc(NC(=O)Cn2c(=O)n(Cc3ccc4c(c3)OCO4)c(=O)c3ccc(C(=O)NC4CCCCC4)cc32)c(C)c1	Sm TGR block inconclusive (no result: RE007 growth inh)
CCOP(=O)(Nc1ccc2c(c1)C(=NNC(N)=S)c1ccccc1-2)OCC	FMDV inh 35.5µM (no result: Sm TGR block)
O=C(CSc1nnc(-c2ccc(Br)o2)n1Cc1ccccc1)c1ccccc1F	Sm TGR block 35.5µM
COC(=O)c1ccccc1NC(=O)c1cc2ccccn2n1	none (no result: RE007 growth inh)
O=C(Nc1c(O)c2ccccc2oc1=O)c1cccc(F)c1	none (no result: RE007 growth inh)
Cc1sc2ncnc(N3CCC(C(=O)Nc4ccccc4C(C)(C)C)CC3)c2c1C	FMDV inh 25µM
C1CCC2(CC1)C1=C(CCCC1)Nc1nnnn12	Sm TGR block 45µM (no result: TbPYK inhibitor)
COc1ccc(C(=O)n2nc(-c3ccco3)nc2SC)cc1OC	Sm TGR block 10µM
O=[N+]([O-])c1cc(S(=O)(=O)NCCCN2CCOCC2)ccc1Cl	Sm TGR block 44.7µM
CC(C)(C)OC(=O)N1CC=C2C(C#N)=C(N)C(C#N)(C#N)[C@H](c3cccnc3)[C@H]2C1	Sm TGR block 35.5µM
CC1CCCN(C(=O)C(C)Nc2cc(Cl)ccc2N2CCOCC2)C1 (configuration not stated)	Sm TGR block 40µM
S=C1NC2=C(CCCC2)C2(CCCCC2)N1	none
COCCNC(=O)Cn1cnc2c(cnn2-c2ccc(OC)cc2)c1=O	none
O=C(CCC(=O)N1CCN(c2ccc(O)cc2)CC1)c1cccs1	Sm TGR block 56µM
O=C(NCC1CCN(c2ccc(S(=O)(=O)N3CCOCC3)cc2)CC1)c1ccc(Cl)cc1	FMDV inh 40µM
CCOc1cc(/C=C2\C(=O)N(Cc3ccco3)C(C)=C2C(=O)OC)ccc1O	TbPYK inhibitor inconclusive, FMDV inh inconclusive (no result: Sm TGR block)
O=c1c2nncn2ccn1-c1ccc(F)c(F)c1	none (no result: RE007 growth inh)
O=C(Nc1ccc2oc(-c3cccnc3)nc2c1)c1ccc(Br)cc1	none (no result: RE007 growth inh)
Cc1cccc2nc(CNC(=O)CN3Cc4cc(Cl)ccc4OC(C)C3)cn12 (configuration not stated)	none (no result: Sm TGR block, RE007 growth inh, TbPYK inhibitor)
CCOc1ccc(NC(=O)c2nc(S(=O)(=O)Cc3ccccc3F)ncc2Cl)cc1	Sm TGR block 7.08µM, FMDV inh 25.1µM (no result: RE007 growth inh)
COc1cccc(-c2nccc(N(C)Cc3ccco3)n2)c1	none (no result: Sm TGR block, RE007 growth inh, TbPYK inhibitor)
Cc1sc2ncnc(N3CCC(C(=O)N(C)CC(=O)Nc4cccc(F)c4)CC3)c2c1C	FMDV inh 18µM (no result: Sm TGR block)

Screens from PubChem.
